Screening results (PubChem)
Cardio protect: protects H9c2 cardiomyocytes from peroxide injury; hit rate 0.63% among 360,000; H2O2 injury protection, ATPLite, 2 h; protection from H2O2 cell death, % at 20 µM;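 active = compounds giving at least 50% protection of heart cells from peroxide-induced death in the single-dose screen, raw or plate-pattern-corrected value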;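 note: 0% = DMSO wells with peroxide and 100% = DMSO wells without peroxide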
PLCb3 inh: inhibitors of human phospholipase C beta3; Q01970; Purified PLC-beta3, fluorogenic substrate, fluorescence; hit rate 0.18% among 370,000; inhibition, % at 12.2 µM; in the data active = inhibition above about 11%;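 note: 0% = median of compound wells on plate and 100% = full blocker control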
PLC-gamma1 inh: PLC-gamma1 (human) inhibition, primary screen. P19174. purified PLC-gamma1, fluorogenic substrate, fluorescence. inhibition, % at 12.2 µM. hit rate 0.84% among 370,000. AID 720700; in the data active = inhibition above about 9.5%
FAS-TE inh: blocks the thioesterase domain of human fatty acid synthase; P49327; recombinant FAS-TE, OMFH fluorogenic substrate, fluorescence endpoint; inhibition, % at 15 µM; hit rate 0.67% among 360,000; AID 602261;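 active = compounds whose normalised, plate-corrected inhibition of enzyme fluorescence in the single-dose primary screen is 50% or more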;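 note: 0% = DMSO with enzyme and 100% = substrate without enzyme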
FAS-TE conf: confirmation of human fatty acid synthase thioesterase inhibitors; shares compounds with FAS-TE inh; recombinant FAS-TE, OMFH fluorogenic substrate, fluorescence; inhibition, % at 15 µM; hit rate 45% among 2,300; AID 624325;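 active = compounds inhibiting the enzyme by at least 50% at 15 µM in any one of the replicates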;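 note: 0% = enzyme with DMSO only and 100% = wells lacking enzyme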
Active calls of the source: *; · = no result given. Most compounds without a hit are left out; they make up all but 2.2% or so of the library.

SMILES	Cardio protect	PLCb3 inh	PLC-gamma1 inh	FAS-TE inh	FAS-TE conf
CCOc1cccc2cc(C(=O)NCCC3=CCCCC3)c(=O)oc12	6.1	-40.6	-30.5	87.2*	74.5*
COC(=O)C1=C(C)N(Cc2cccc(C(F)(F)F)c2)C(=NCc2ccc3c(c2)OCO3)NC1c1cccc(Cl)c1 (stereo unspecified)	·	0.0	2.9	·	·
COc1ccc(NC(=O)COC(=O)CCC2CCCCC2)cc1	0.7	-6.2	-3.9	8.4	·
Nc1ncnc2c1ncn2[C@@H]1O[C@H](COS(=O)(=O)O)[C@@H](O)[C@H]1O	-6.7	0.7	0.7	-10.6	·
COc1cc(C2c3c(c(C)c(C)oc3=O)Oc3c(C)c(C)oc(=O)c32)ccc1OS(=O)(=O)c1ccc(C)cc1	26.6	1.3	0.0	83.8*	21.6
CC(C)c1ccc(NC(=O)C2Cc3c(-c4cccc(F)c4)ccnc3O2)cc1 (stereo unspecified)	-14.6	-8.2	5.2	50.0*	42.3
COc1ccc(S(=O)(=O)N(C)C[C@@H]2Oc3c(NS(=O)(=O)c4cn(C)cn4)cccc3C(=O)N([C@@H](C)CO)C[C@@H]2C)cc1	1.1	-1.4	-0.7	-12.6	·
CCCC(=O)NC1=C(Cl)C(=O)c2ccccc2C1=O	-20.9	-26.0	-12.3	52.9*	55.5*
COc1cc2nc3n(c(=O)c2cc1OC)-c1cc2ccccc2cc1C(=O)NC3CC(C)C (stereo unspecified)	-21.8	-7.2	-0.6	27.9	·
O=C(CCN1CCCCO1)N1CCCC(Nc2ccc(F)c(F)c2)C1 (stereo unspecified)	0.4	-3.5	4.1	-5.6	·
CCn1c(SCC(=O)Nc2cc(C)on2)nnc1-c1cccnc1	-2.0	·	·	-6.7	·
CN(C)C(=O)CSC1c2ccccc2C(=O)N1c1ccccc1 (stereo unspecified)	1.3	-0.5	1.9	-5.4	·
Cc1c(-c2ccccc2)oc2c(C(=O)N3CCN(c4ccc([N+](=O)[O-])cc4)CC3)cccc2c1=O	11.2	6.1	3.6	60.2*	10.2
COc1ccc(Cc2nc3ccccc3n2CC(=O)N/N=C/c2ccc(O)cc2)cc1OC	11.0	1.4	-1.9	-11.0	·
COc1cc(/C=N/N(C)c2ccccc2)cc(Cl)c1O	-11.4	0.2	4.9	73.3*	57.1*
CCc1cccc(CC)c1NC(=O)/C(C#N)=C/c1ccccc1C(F)(F)F	-4.8	2.6	4.1	53.5*	60.7*
CN(C)c1cccc2c(S(=O)(=O)NCC3CCN(C(=O)C(=O)c4cc5ccccc5o4)CC3)cccc12	·	-294.4	-212.7	·	·
O=C(Nc1nc(-c2ccc(F)c(F)c2)cs1)c1cc([N+](=O)[O-])ccc1N1CCOCC1	12.2	-1.5	0.9	55.3*	29.4
CCOc1cc(C(=O)OC(C)C(=O)Nc2ccc(S(N)(=O)=O)cc2)ccc1OCC(=O)N1CCOCC1 (stereo unspecified)	-5.6	-1.8	-5.9	-13.4	·
Cc1ccc(S(=O)(=O)N(C(=O)c2ccncc2)c2ccc3oc4c(c3c2)CCCC4)cc1[N+](=O)[O-]	-15.8	-0.3	3.3	54.2*	23.2
CCn1c(=S)sc2c(=O)n(CC(=O)NC(C)CCc3ccccc3)c(C)nc21 (stereo unspecified)	-1.6	-4.9	2.1	79.1*	74.4*
CC1=C(C(=O)OCC(Br)(Br)Br)C(c2cccc([N+](=O)[O-])c2)NC(=O)N1CCCC(=O)O (stereo unspecified)	10.8	-2.6	-1.6	56.5*	65.0*
CC(C)[C@H](NC(=O)c1ccc(Cl)cc1Cl)C(=O)N1CCC[C@H]1C(=O)NCCc1ccccc1Cl	·	3.0	-0.6	·	·
CCCCn1nnnc1C(c1cc2ccccc2o1)N(C)Cc1ccccc1 (stereo unspecified)	·	-7.1	-0.5	24.9	·
COc1ccc(OC)c(COC(=O)c2cc([N+](=O)[O-])ccc2N2CCOCC2)c1	6.3	-7.1	5.9	54.5*	51.1*
SMILES	Cardio protect	PLCb3 inh	PLC-gamma1 inh	FAS-TE inh	FAS-TE conf
CCCCOc1ccc(C(=O)N/C(=C\c2cccc([N+](=O)[O-])c2)C(=O)OCCC)cc1	-11.5	3.2	1.1	11.7	·
CCN(C[C@H]1N[C@@](Cc2ccccc2)(C(=O)OC)[C@H]2C(=O)N(Cc3ccccc3)C(=O)[C@@H]12)C(=O)Nc1ccc(Cl)cc1	-16.6	-0.1	2.1	59.6*	35.6
COc1ccc(C(c2nnnn2Cc2ccccc2)N2CCN(c3ccccc3)CC2)cc1 (stereo unspecified)	3.1	0.4	-0.8	17.6	·
CC[C@@H](NC(=O)[C@@H](Cc1ccccc1)NC(=O)CC[C@H]1O[C@@H](n2ccc(=O)[nH]c2=O)[C@H](O)[C@@H]1O)c1ccccc1	1.6	3.6	2.1	-1.5	·
CC1(C(=O)N2CCN(Cc3ccccc3Cl)CC2)CC1(Cl)Cl (stereo unspecified)	2.2	-10.8	0.5	2.6	·
O=C(NCc1ccccc1)[C@@H]1CCCN1C(=O)[C@H]1CCCN1C(=O)c1c(F)cccc1F	·	-0.8	3.1	·	·
O=C(COc1ncnc2c(Cl)cc(Cl)cc12)Nc1cc([N+](=O)[O-])ccc1Cl	6.3	-0.6	1.5	52.0*	43.2
CCCCn1cc([N+](=O)[O-])nc1C	4.6	-7.7	-0.4	-5.7	·
CC1(C(=O)Nc2ccc(F)cc2F)CCN1C(=O)Cc1ccc(Cl)cc1Cl (stereo unspecified)	-5.8	3.1	4.7	15.0	·
CC(C)(C)C(=O)Nc1ccc(C(=O)N/N=C/c2ccccc2OC(=O)c2ccc(Cl)cc2)cc1	16.2	4.1	1.5	75.8*	12.5
C=CCN1CCc2cc(O)c(O)cc2C(c2ccccc2)C1 (stereo unspecified)	37.6	3.7	-0.2	-2.5	·
CSC(=Nc1ccccc1)N=C(SCc1ccccc1)N(C)C	-20.3	1.8	4.5	83.7*	90.4*
COc1ccc2c(c1)c(CC(=O)Nc1ccc(C(C)=O)cc1)c(C)n2C(=O)c1ccc(Cl)cc1	-6.7	-7.8	-4.3	54.1*	29.5
Cc1nn(-c2ccccc2)c2c1C(c1ccc([N+](=O)[O-])cc1)N1C(=N2)C(=O)Nc2ccccc21 (stereo unspecified)	43.4	-6.9	-7.0	79.1*	1.4
COc1cc(C(=O)NC(=S)Nc2ccc([N+](=O)[O-])cc2C)cc(OC)c1OC	-2.8	3.8	1.7	8.0	·
Cc1ccc2c(c1C)-c1c(ccc(C)c1C)C(=O)C2=O	-16.4	-30.8	-15.0	61.1*	56.0*
CC(C)(C)OC(=O)CNC(=O)c1[nH]cnc1C(=O)N[C@@H](CCCCNC(=O)OC(C)(C)C)C(=O)OC(C)(C)C	17.8	-2.6	-4.3	87.0*	92.4*
O=C(O)c1ccccc1NSc1ccccc1[N+](=O)[O-]	-3.1	-7.4	-6.6	4.6	·
O=C(C(=O)N1CCN(c2ccccc2)CC1)c1c[nH]c2ccccc12	-0.1	-7.5	-1.2	-3.6	·
O=C(COc1ccccc1)Nc1nc(-c2ccncc2)cs1	-1.7	-15.2	-0.1	4.6	·
C=CCN1[C@H](CO)[C@H](c2ccc(C#CC3(O)CCCC3)cc2)[C@@H]1C#N	·	-7.6	-3.0	·	·
c1csc(CCCN2CCCCC2)c1	2.2	-3.6	0.3	-8.3	·
